The assay has as its target T1, v3.1_PPR16 (Artificial Sequence).
T1 chain: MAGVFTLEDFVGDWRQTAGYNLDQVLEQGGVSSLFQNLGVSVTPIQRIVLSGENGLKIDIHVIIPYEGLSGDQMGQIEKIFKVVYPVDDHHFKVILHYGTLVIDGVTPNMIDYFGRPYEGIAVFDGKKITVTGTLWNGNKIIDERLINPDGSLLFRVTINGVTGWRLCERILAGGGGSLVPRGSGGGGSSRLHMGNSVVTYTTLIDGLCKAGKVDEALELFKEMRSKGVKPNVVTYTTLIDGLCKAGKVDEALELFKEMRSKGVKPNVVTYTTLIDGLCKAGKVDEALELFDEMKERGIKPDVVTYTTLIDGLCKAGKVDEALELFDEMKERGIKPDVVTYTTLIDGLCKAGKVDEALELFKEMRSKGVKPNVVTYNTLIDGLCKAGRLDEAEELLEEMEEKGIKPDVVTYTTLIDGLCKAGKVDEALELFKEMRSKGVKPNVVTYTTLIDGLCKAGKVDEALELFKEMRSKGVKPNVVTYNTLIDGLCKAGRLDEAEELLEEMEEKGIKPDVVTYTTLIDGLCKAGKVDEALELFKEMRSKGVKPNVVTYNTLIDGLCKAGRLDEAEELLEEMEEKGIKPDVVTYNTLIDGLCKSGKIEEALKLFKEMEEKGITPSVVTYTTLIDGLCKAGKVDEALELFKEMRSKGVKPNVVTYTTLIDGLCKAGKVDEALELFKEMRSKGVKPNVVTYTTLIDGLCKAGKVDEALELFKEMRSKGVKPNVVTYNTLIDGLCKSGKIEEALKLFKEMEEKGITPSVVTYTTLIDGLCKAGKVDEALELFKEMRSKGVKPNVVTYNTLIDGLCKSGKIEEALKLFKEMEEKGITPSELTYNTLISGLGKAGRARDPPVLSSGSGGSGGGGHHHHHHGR
In words: RPB-ELISA. To be noted: tags: N-terminal luciferase, C-terminal 6xHis; label: 5'-biotin; ssRNA. The protocol:
RNA probes consisting of a designed 30-base sequence containing 18 bases of the target sequence and modified by biotinylation at the 5′ end (RNA_1, RNA_2, RNA_3, RNA_4, and RNA_5, SEQ ID NOS: 61 to 65) were synthesized (Grainer). To a streptavidin-coated plate (Thermo fisher), the 5′-end biotinylated RNA probes were added, reaction was allowed at room temperature for 30 minutes, and the plate was washed with a lysis buffer (20 mM Tris-HCl, pH 7.6, 150 mM NaCl, 5 mM MgCl₂, 0.5% NP-40, 1 mM DTT, 0.1% BSA). For background measurement, wells to which RNA was not added, but 100 μL of the lysis buffer, 1 μL of 100 mM DTT, and 1 μL of 40 unit/4 RNase inhibitor (Takara, 2313A) were added were also prepared. Then, 200 μL of a blocking buffer (20 mM Tris-HCl, pH 7.6, 150 mM NaCl, 5 mM MgCl₂, 0.5% NP-40, 1 mM DTT, 1% BSA) was added, and the plate surface was blocked at room temperature for 30 minutes. Then, 100 μL of E. coli lysate containing luciferase-fused PPR protein having a luminescence level of 1.5×10⁸ LU/μL was added to each well, and the binding reaction was allowed at room temperature for 30 minutes. The well was washed 5 times with 200 μL of a washing buffer (20 mM Tris-HCl, pH 7.6, 150 mM NaCl, 5 mM MgCl₂, 0.5% NP-40, 1 mM DTT). […] The background (luminescence signal value obtained with adding the PPR protein and without adding RNA) was subtracted from the luminescences of the samples to which a solution containing each RNA and PPR protein was added, and the obtained values were used as the binding powers between the PPR protein and RNA.
By using the V3.1 motif, PPR proteins for the same 23 kinds of target sequences were similarly prepared (SEQ ID NOS: 411 to 433 for the nucleotide sequences, and SEQ ID NOS: 434 to 456 for the amino acid sequences), and bindings of all the combinations were analyzed by using RPB-ELISA. The experimental method was the same as that used in Example 3.
A general note: ELISA stands for enzyme-linked immunosorbent assay.
GUGGGGGUGGUAGGAAAU: the binding signal came out at 22.6 log2 luminescence. Regarding GGUGGUGAGGCCCUGGGC, the binding signal is 20.6 log2 luminescence.
